Laboratory results as given in PubChem BioAssay (NCI).
The panel holds about 79,000 compounds, 15% with a hit somewhere; the sample as a whole holds those more often. A number with no mark means an inactive call. The source made the active and inactive calls. No stated cut-off is given here; in the data, active means growth inhibition above about 70%; inactive means the rest.

Experiments:
[1] = NCI Yeast Anticancer Drug Screen. Data for the rad50 strain (AID 155);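 further: 0% = growth of vehicle-only cultures of the same strain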; settings: S. cerevisiae rad50 strain growth inhibition, stronger effect = higher value
Method in brief: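 Vehicle-treated cultures provide the reference for the growth inhibition reported for compound-exposed, repair-deficient yeast.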

[2] = NCI Yeast Anticancer Drug Screen. Data for the mec2-1 strain (AID 157); settings: S. cerevisiae mec2-1 strain, stronger effect = higher value
Method in brief: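 Test agents were screened against the mec2-1 yeast strain, with defined DNA repair or cell cycle alteration. Growth was scored as inhibition against vehicle-only controls.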

[3] = NCI Yeast Anticancer Drug Screen. Data for the sgs1 mgt1 strain (AID 161);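 further: 0% = growth of cultures given vehicle only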; settings: S. cerevisiae sgs1 mgt1 strain, stronger effect = higher value
Method in brief: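 Read-out: growth inhibition vs vehicle controls. Cells: mutant yeast strain deficient in DNA damage repair.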

[4] = NCI Yeast Anticancer Drug Screen. Data for the cln2 rad14 strain (AID 165);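 further: 0% = growth equal to vehicle treated cultures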; settings: S. cerevisiae cln2 rad14 strain, stronger effect = higher value
Method in brief: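 Growth of compound-exposed yeast (cln2 rad14 genotype) measured and expressed as inhibition relative to vehicle.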

[5] = NCI Yeast Anticancer Drug Screen. Data for the bub3 strain (AID 167); settings: S. cerevisiae bub3 mutant strain, stronger effect = higher value
Method in brief: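 Mutant yeast screening strain plus compound; vehicle-treated cultures serve as the 0% inhibition reference.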

[6] = NCI Yeast Anticancer Drug Screen. Data for the mlh1 rad18 strain (AID 175); settings: S. cerevisiae mlh1 rad18 strain growth inhibition, stronger effect = higher value
Method in brief: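 In this whole-cell yeast screen, a strain with altered DNA damage repair is challenged with compound, and its growth is measured against matched vehicle-treated controls.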

[7] = at 5.0 µM (retest, dose inferred, filed as 0.5)
[8] = at 50.0 µM (retest, dose inferred, filed as 5.0)

| Structure (SMILES) | growth inhibition [1, 7] | growth inhibition [1, 8] | growth inhibition ([1]; at 50.0 µM) | growth inhibition [2, 7] | growth inhibition [2, 8] | growth inhibition ([2]; at 50.0 µM) | growth inhibition [3, 7] | growth inhibition [3, 8] | growth inhibition ([3]; at 50.0 µM) | growth inhibition [4, 7] | growth inhibition [4, 8] | growth inhibition ([4]; at 50.0 µM) | growth inhibition [5, 7] | growth inhibition [5, 8] | growth inhibition ([5]; at 50.0 µM) | growth inhibition [6, 7] | growth inhibition [6, 8] | growth inhibition ([6]; at 50.0 µM) |
| --- | --- | --- | --- | --- | --- | --- | --- | --- | --- | --- | --- | --- | --- | --- | --- | --- | --- | --- |
| CCOC(=O)c1cn(CC)c2cc(-n3cccc3)ccc2c1=O | -3% | 28% | 31.4% | -1% | 21% | 20.6% | -2% | 39% | 56.4% | -2% | 17% | 22.2% | 0% | 27% | 33.5% | 1% | 50% | 47.2% |
| COC(=O)c1ccc(CCC2=CC(=O)C=CC2=O)cc1 | 39% | 99% (active) | 84.3% (active) | 39% | 100% (active) | 92.8% (active) | 35% | 100% (active) | 91.2% (active) | 29% | 75% (active) | 89.3% (active) | 43% | 100% (active) | 91.3% (active) | 49% | 99% (active) | 65.8% |
| C=C1CC2(CCOc3ccccc32)OC1=O (configuration not stated) | 6% | 70% (active) | 80.5% (active) | 17% | 91% (active) | 89.1% (active) | 12% | 92% (active) | 95% (active) | 5% | 60% | 18.6% | 4% | 86% (active) | 88.3% (active) | 17% | 89% (active) | 91% (active) |
| CCc1nc2c(O)ccc(O)c2nc1C | -137% | 33% | 72.3% (active) | -43% | -11% | 62.9% | -50% | 37% | 65% | -55% | -10% | 59.4% | -63% | 17% | 84.2% (active) | -107% | 2% | 90.3% (active) |
| CC(=O)OCc1cc(=O)n(C)c2c3c4c(cc12)c(C)cc(=O)n4CO3 | 87% (active) | 99% (active) | 85.6% (active) | 69% | 99% (active) | 88.5% (active) | 83% (active) | 99% (active) | 91.2% (active) | 79% (active) | 97% (active) | 87.4% (active) | 86% (active) | 97% (active) | 83.8% (active) | 91% (active) | 99% (active) | 89.9% (active) |
| CC(/C=C/c1cccs1)=N\NC(=S)NCC(C)C | -3% | 95% (active) | 95.6% (active) | 11% | 96% (active) | 96.2% (active) | 9% | -24% | 97% (active) | -2% | 96% (active) | 94% (active) | -1% | 95% (active) | 96.9% (active) | 3% | 96% (active) | 97% (active) |
| O=C(/C(Cl)=N/O)c1ccccc1 | 80% (active) | 99% (active) | 98.8% (active) | 47% | 100% (active) | 99.2% (active) | 51% | 99% (active) | 49.3% | 38% | 99% (active) | 58% | 91% (active) | 99% (active) | 99% (active) | 62% | 99% (active) | 50% |
| CCCCCCCSCC1C(=O)C23CC1CCC2C12COC(O)C1C(C)(C)C(O)CC2OC3=O (configuration not stated) | -19% | 98% (active) | 91.7% (active) | 1% | 99% (active) | 92.2% (active) | -11% | 98% (active) | 92.2% (active) | 9% | 99% (active) | 90% (active) | -4% | 99% (active) | 89% (active) | -29% | 98% (active) | 63.4% |
| NC(N)=NS(=O)(=O)c1ccc(N=Cc2c3ccccc3nc3cc(Cl)ccc23)cc1 | 5% | -4% | 95.1% (active) | 11% | -2% | 93% (active) | 4% | -5% | 96.2% (active) | -5% | -3% | 91.5% (active) | 10% | 0% | 26.5% | 6% | -2% | 97% (active) |
